# The list is not random: actives were taken first. Their share in the collection is about 1.5%.
# Eya2 phos inh = Eya2 (human) phosphatase inhibition; AID 488837; O00167; 330,000 tested, 0.006% active; recombinant Eya2, OMFP fluorescence dephosphorylation (OMFP is methylfluorescein phosphate); Potency, µM (doses to about 76.9 µM), inactives show at the top dose activity, negative = inhibition, usual class: inhibitors; also: potency is read from the fitted curve at half-maximal effect; % is scaled to controls: 0 for no effect and ±100 for the full control effect
#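 Eya2 (0.2 uM) preincubated 10 min at ambient with compound, then OMFP substrate added at 50 uM; 10 min reaction in 50 mM HEPES pH 7.5, 50 mM NaCl, 5 uM MgCl2, 0.05% BSA, 1 mM DTT. Fluorescence read at Ex 485/Em 525 nm.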
# mIDH1 inhibitor = inhibitors of human mutant IDH1 R132H; O75874; IDH1-R132H enzyme, NADPH consumption, diaphorase/resazurin fluorescence; Potency, µM (series often up to 76.6 µM), inactives show at the top dose activity change, negative = inhibition, actives largely listed as inhibitors; 390,000 tested, 0.093% active; also: potency is read from the fitted curve at half-maximal effect; % is scaled to controls: 0 for no effect and ±100 for the full control effect; nearly all actives have a fitted effect of over 65% in size
# Target sequence (O75874 whole entry R132H, stated change not applied): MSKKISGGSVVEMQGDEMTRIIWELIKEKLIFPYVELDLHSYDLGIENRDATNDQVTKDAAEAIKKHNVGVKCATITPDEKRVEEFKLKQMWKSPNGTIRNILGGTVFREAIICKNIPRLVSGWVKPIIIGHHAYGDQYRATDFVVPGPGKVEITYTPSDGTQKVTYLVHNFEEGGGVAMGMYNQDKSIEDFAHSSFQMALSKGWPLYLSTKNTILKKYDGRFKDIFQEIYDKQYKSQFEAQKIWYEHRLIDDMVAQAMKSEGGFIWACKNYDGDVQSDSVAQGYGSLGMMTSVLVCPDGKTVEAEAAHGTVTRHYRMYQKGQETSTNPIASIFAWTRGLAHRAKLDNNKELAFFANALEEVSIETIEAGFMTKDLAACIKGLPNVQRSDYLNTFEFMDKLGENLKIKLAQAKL
#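 IDH1-R132H (0.5 ug/mL) preincubated 30 min with compound, then NADPH (0.016 mM) and alpha-KG (2 mM) added; 80 min at RT, pH 7.5. Remaining NADPH coupled via diaphorase/resazurin to fluorescence (540/590 nm); concentration-response curves normalized to no-enzyme control.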
# TrxR1 substrate = is turned over as a substrate by rat TrxR1 | purified TrxR1 substrate turnover, NADPH consumption readout | O89049 | 390,000 tested, 0.01% active | Potency, µM (highest dose often 114 µM), for inactives: top-dose activity change, negative = substrate turnover; also: potency is read from the fitted curve at half-maximal effect; % is scaled to controls: 0 for no effect and ±100 for the full control effect; nearly all actives have a fitted effect of over 50% in size
#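 Rat TrxR1, dispensed at 90 nM, was prereduced with 400 uM NADPH (final) for 5 min at ~22 deg C, then incubated with compound 15 min before 400 uM selenite. A first-read NADPH fluorescence drop versus no-compound background flagged substrates.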
# rTrxR1 inhibitor = rat TrxR1 inhibition | O89049 | Potency, µM (titrated, usually from 114 µM), for the others: at the top dose activity change, negative = inhibition, actives largely listed as inhibitors | AID 588453 | recombinant rTrxR1, NADPH fluorescence consumption, selenite substrate | 390,000 tested, 1% active; also: potency is read from the fitted curve at half-maximal effect; % is scaled to controls: 0 for no effect and ±100 for the full control effect; nearly all actives have a fitted effect of over 65% in size
#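 Rat TrxR1 (90 nM in the dispensed reagent) was pre-reduced with 400 uM NADPH for 5 min at room temperature, then incubated with compound for 15 min. After 400 uM selenite was added, NADPH fluorescence (Ex 340/Em 450 nm) was followed for 8 min.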
# FBPA coupling cs = coupling enzyme interference in Giardia aldolase counter-screen | activity change, negative = inhibition, % at 58.2 µM, hits read low | AID 2472 | 290,000 tested, 0.67% active | coupling enzyme system counterscreen, AmpLite Red fluorescence; in the data active = activity change below about -30%; also: % is scaled to controls: 0 for no effect and ±100 for the full control effect
#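 Counterscreen lacking aldolase: glyceraldehyde-3-phosphate coupling-enzyme reagent preincubated 10 min at RT with compound (at 57.5 uM final), then substrate/coupling system with AmpLite Red added; fluorescence read at 525/598 nm after 20 min RT.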
# IDH1 autofl = autofluorescence interference, mutant IDH1 hit counter-screen; shares compounds with mIDH1 inhibitor; Resorufin detection reagent fluorescence interference, cell-free; inhibition of signal, % at 51.2 µM; 750 tested, under 10 active; AID 623980;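 also: 0% = wells with normal resorufin and full inhibition = wells lacking resorufin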
# IDH1 WT = inhibits human wild-type IDH1, mutant selectivity check; shares compounds with mIDH1 inhibitor; WT IDH1 enzyme, NADPH diaphorase/resazurin fluorescence; Potency, µM (top dose mostly 115 µM), for inactives: at the highest dose activity change, negative = inhibition, actives largely listed as inhibitors; 750 tested, 9% active;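 also: potency is read from the fitted curve at half-maximal effect; 0% = full WT IDH1 enzyme control and full inhibition = no enzyme wells; nearly all actives have a fitted effect of over 55% in size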
# Target sequence (O75874 whole entry, looked up): as the sequence (O75874 whole entry R132H, stated change not applied) above, with H132R counted along it
# IDH1 R132H conf = confirmation of human mutant IDH1 inhibitors. IDH1 R132H enzyme, NADPH diaphorase/resazurin fluorescence. shares compounds with mIDH1 inhibitor. Potency, µM (top dose mostly 76.6 µM), for inactives: top-dose activity change, negative = inhibition, usual class: inhibitors. 750 tested, 83% active. AID 624002; also: potency is read from the fitted curve at half-maximal effect; nearly all actives have a fitted effect of over 50% in size
# The depositor's hits bear a star; ? = inconclusive; · = no result given; [ ] = dose if it differs, or a comment. Unless noted, calls follow the shape of the dose curve; as a rule, active = well fitted curve in the direction sought with a large enough effect; inconclusive = small, poorly fitted or top-dose-only effect, or another doubt; inactive = no such curve, though single readings can be large; an effect the other way counts as inactive or inconclusive.
SMILES,Eya2 phos inh,mIDH1 inhibitor,TrxR1 substrate,rTrxR1 inhibitor,FBPA coupling cs,IDH1 autofl,IDH1 WT,IDH1 R132H conf
CN1CCc2cc(O)c(O)cc2C1Cc1ccc(O)c(O)c1 (centres undefined),·,·,·,·,-9,·,·,·
CC1(C)OC(=O)C2(Cc3cc([N+](=O)[O-])ccc3N3CCCCCC32)C(=O)O1 (centres undefined),·,·,-13%,-15%,·,·,·,·
COc1ccc(-c2coc3cc(OC(C)=O)ccc3c2=S)cc1,·,46µM*,0%[2.29 µM],7%[2.29 µM],·,-4,8%,?
O=C(COC(=O)c1ccc([N+](=O)[O-])cc1)Nc1cccnc1Cl,·,2%,4%,10%,·,·,·,·
CC(C)[C@H](N)C(=O)N[C@@H](CCC(N)=O)C(=O)NCC(=O)N[C@@H](CCC(=O)O)C(=O)N[C@@H](CCC(=O)O)C(=O)N[C@@H](CO)C(=O)N[C@@H](CC(N)=O)C(=O)N[C@@H](CC(=O)O)C(=O)N[C@@H](CCCCN)C(=O)O,·,·,·,·,0,·,·,·
CC(C)(C)n1ncc2c(=O)n(Cc3ccc(F)cc3F)cnc21,·,·,-4%,10%,·,·,·,·
CC(C)(C)CC(C)(C)N=C1Nc2ccc(Cl)cc2NC12C[C@H]1CCC(=O)N3CC[C@@H](C2)[C@@H]13 (some centres undefined),·,·,-11%,-8%,·,·,·,·
C=CCSC1=N/C(=C\c2cc(OCC)c(OC(C)=O)c([N+](=O)[O-])c2)C(=O)S1,0%,?,-11%,-36%,0,2,?,25µM*
CC(C)c1ccc(NC(=O)C(c2ccccc2)N2CC(=O)Nc3ccccc32)cc1 (centres undefined),-7%,?,2%,19%,0,0,-2%,25µM*
COc1ccc(C(=O)C(CCCCC(CN(C)C)C(=O)c2ccc(OC)cc2)CN(C)C)cc1 (centres undefined),-4%,7%,-1%,-19%,-1,·,·,·
O=C1NC[C@H](Cc2ccccc2)N(C[C@H]2CCCN2C[C@H](Cc2ccc(O)cc2)N2C[C@H](Cc3ccc(O)cc3)N(CC3CCCCCC3)C(=O)C2=O)C1=O,·,?,3%,13%,·,3,5%,16µM*
C=CCC1(O)CCOc2ccccc21 (centres undefined),·,·,·,·,-2,·,·,·
Clc1cccc(-n2cc(-c3ccccc3)c3c(NC4CCCC4)ncnc32)c1,·,-7%,-4%[57.1 µM],-2%[57.1 µM],·,·,·,·
CCc1ccc2oc(-c3ccc(C)c(NC(=O)COc4ccc(Cl)cc4)c3)nc2c1,·,·,2%,6%,·,·,·,·
O=C(C[n+]1cccc2cccc(O)c21)c1ccc(Br)cc1,·,·,1%,21%,·,·,·,·
COc1cccc([C@@H]2Oc3ccc(Br)cc3C(=O)[C@H]2OC(=O)NS(=O)(=O)c2ccc(C)cc2)c1,·,·,·,·,0,·,·,·
COC(=O)c1nn(-c2ccc(OC)cc2)c(=O)cc1O,-21%,-8%,1%[57.1 µM],0%[57.1 µM],-1,·,·,·
CC(=O)c1ccc(NS(=O)(=O)c2cccc(S(=O)(=O)c3ccc(Cl)cc3)c2)cc1,·,?,-5%,1%,·,7,-1%,45µM*
O=c1c2ccccc2nc2n1CCC2,-22%,16µM*,-4%,-4%,4,0,?,3%
Cc1cc(NC(=O)CCC(=O)N(c2ccccc2F)C(C(=O)NC2CCCC2)c2ccccc2)no1 (centres undefined),-14%,?,2%,-6%,5,-5,3%,25µM*
Cc1ccc(C2c3c(-c4cc(C)ccc4O)n[nH]c3C(=O)N2Cc2ccco2)cc1 (centres undefined),·,35µM*,-12%,7%,·,-4,-4%,45µM*
Cc1nc([N+](=O)[O-])c(SCC(O)CCl)n1Cc1ccc(Cl)cc1 (centres undefined),12%,-1%,3%[57.1 µM],14%[57.1 µM],0,·,·,·
COc1ccc(-c2c3c(nc4sc5c(=O)[nH]c(C)nc5c24)CCC3)cc1,-7%,21µM*,15%[57.1 µM],11%[57.1 µM],2,-6,-4%,7.1µM*
Cc1ccc(C(C(=O)NC2CCCCC2)N(Cc2ccco2)C(=O)C2COc3ccccc3O2)o1 (centres undefined),-22%,?,-7%,10%,-2,0,-3%,13µM*
CCOC(=O)N1CCN(/[N+]([O-])=N/Oc2ccc(C(F)(F)F)cc2[N+](=O)[O-])CC1,·,·,5%,13%,·,·,·,·
O=S(=O)(c1ccc(NC(=S)N/N=C/c2ccc(Oc3ccccc3)cc2)cc1)N1CCOCC1,9%,?,-3%,8%,-1,-1,-5%,-22%
COc1ccc(C2C(C#N)=C(N)N(c3sc4c(c3C#N)CCCC4)C3=C2C(=O)CC(C)(C)C3)cc1OC (centres undefined),-16%,?,-2%,-8%,-6,3,-4%,-25%
